Assay outcomes as filed in PubChem BioAssay.
KKLEB tox – cytotoxicity in KKLEB CF airway cells, primary screen, cytotoxicity control for CF NF-kB inhibitor project, cell-based, uHTS, fluorescence assay plates. KKLEB CF airway cells viability, ATPlite luminescence, overnight; stronger effect = lower value; cells stimulated with P. aeruginosa culture filtrate. activity change (cytotoxicity), % at 5 µM. 360,000 tested, 0.36% active. AID 602141, 2011;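 active means corrected activity change at or below -50% at 5 µM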
HIF-2a inh – HIF-2a reporter inhibitors, primary screen, luminescence, 786-0 RCC cells | 360,000 tested, 0.72% active | AID 624352, 2012 | 786-0 RCC cells HIF-2a reporter, luciferase luminescence, overnight | inhibition, % at 18.8 µM;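 active means inhibition of the luminescence signal of 40% or more relative to plate controls, in a single-dose primary screen at 18.75 µM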
TROY NFkB inh – inhibitors of TROY-driven NF-kB signaling, primary screen, Q293 LMP1-TROYcd cells, NF-kB luciferase, uHTS; Q293 LMP1-TROYcd NF-kB luciferase reporter, 4 h; inhibition, % at 10 µM; 360,000 tested, 0.98% active;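 active means compounds whose plate-normalised and pattern-corrected inhibition of the luciferase reporter signal at the single screening dose is 50% or more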
TWEAK-Fn14 inh – inhibitors of TWEAK-Fn14 signaling, primary screen, luciferase reporter cells, uHTS. inhibition, % at 10 µM. TWEAK-stimulated Fn14 reporter cells, luciferase luminescence, 8 h. 360,000 tested, 2% active; in the data active means inhibition above about 50%
CF NFkB inh – inhibitors of PAF-induced NF-kB signaling, primary screen, cell-based, GFP fluorescence, uHTS. KKLEB NF-kB-GFP reporter, GFP fluorescence overnight. inhibition, % at 5 µM. 360,000 tested, 0.86% active. AID 588850, 2011;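 active means at least 50% inhibition at 5 µM, scaled per plate between neutral and stimulator controls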;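 further: PAF is a Pseudomonas aeruginosa culture filtrate used as stimulus; plate controls were PAF-stimulated DMSO wells for no effect and unstimulated DMSO wells for full effect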
Peg3 prom inh – Peg3 promoter-driven luciferase inhibitors, primary screen, cell-based, HeLa, luciferase luminescence | HeLa PEG-Prom luciferase reporter, overnight | inhibition, % at 20 µM | 360,000 tested, 1.7% active | AID 588405, 2011;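 active means inhibition of at least 50% at 20 µM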
Active calls of the source: *; nt = no result given. Most compounds without a hit are left out; they make up all but 4% or so of the library.

SMILES	KKLEB tox	HIF-2a inh	TROY NFkB inh	TWEAK-Fn14 inh	CF NFkB inh	Peg3 prom inh
O=c1oc(-c2ccccc2)cc2ccccc12	2.0	-263.9	-69.9	-23.3	-67.5	-278.8
O=C(O)CCCNS(=O)(=O)c1ccccc1	2.0	2.9	8.5	62.5*	0.2	-2.5
CCOc1ccccc1-n1c(CN2CCN(C(=O)c3ccco3)CC2)nc2ccccc2c1=O	-8.7	32.4	-33.6	17.0	26.6	104.5*
COc1ccc(NC(=O)c2cccc(Oc3ccc([N+](=O)[O-])cc3Cl)c2)cc1	-16.2	-29.5	23.6	58.9*	31.1	11.6
Cc1c(Cl)cccc1Nc1n[nH]c(=S)s1	-0.6	-39.9	4.2	3.4	-17.3	101.1*
Cc1nc(-c2cccs2)sc1C(=O)O	-26.2	7.1	-15.1	-4.1	0.9	-10.2
Cc1[nH]nc(C(=O)NN=Cc2ccccc2Cl)c1N=NN(C)C	4.4	-139.3	-14.1	-5.1	23.4	-107.2
Cc1cc(C(=O)NCC(c2cccs2)N2CCOCC2)ccc1[N+](=O)[O-] (stereo not given)	1.9	8.8	-6.4	1.1	6.1	14.2
O=C(CSCc1cc(=O)n2ccsc2n1)Nc1ccc(F)cc1	2.5	9.0	-15.3	13.5	0.6	8.4
c1csc(CNc2ccc3c(c2)OCCO3)c1	-0.6	-49.6	29.6	62.6*	-16.1	-23.2
COCCCNS(=O)(=O)c1cc2c3c(c1)C(C)C(=O)N3CCC2 (stereo not given)	3.5	8.9	9.7	6.2	-9.2	-0.1
Cc1ccc2c(c1)c1c3n2CCCNC3CCC1 (stereo not given)	-11.5	3.4	10.4	2.8	10.1	12.5
Cc1cccc(C)c1NC(=O)C(c1ccncc1)N1CCN(CCN(C)C)CC1 (stereo not given)	nt	3.3	nt	nt	nt	nt
CC(C)CC(NC(=O)c1ccc(Cl)cc1)C(=O)OCC(=O)c1ccc2c(c1)NC(=O)CO2 (stereo not given)	-6.2	25.5	-11.6	-10.9	2.5	83.6*
c1ccc(CNc2c(-c3cccc(SC4CCCCC4)c3)nc3ccccn23)cc1	-16.7	-179.6	-11.7	16.1	16.8	85.8*
CC1CCN(S(=O)(=O)c2ccc3c(c2)C(=NO)c2cc(S(=O)(=O)N4CCC(C)CC4)ccc2-3)CC1	-5.3	1.4	-16.8	-127.4	82.8*	99.8*
COCCNC(=O)C1CCCN(C(=O)c2sc(-c3ccccc3)nc2C)CC1 (stereo not given)	11.0	8.9	0.0	-6.2	-6.3	-1.2
Cc1onc(-c2ccccc2)c1CNC(=O)Nc1ccc(C(F)(F)F)cc1	-9.1	26.4	50.4*	8.6	-1.9	26.5
COc1cc(OC)c(OC)cc1/C=C1\CCC/C(=C\c2cc(OC)c(OC)cc2OC)C1=O	-7.9	17.2	11.4	56.1*	6.7	71.9*
COc1ccc(-c2c3c(nc4sc5c(Cl)nc(C)nc5c24)CCC3)cc1	1.7	-1.9	12.7	-13.2	-5.9	108.8*
Cc1cccn2c(=O)c(/C=C(\C#N)S(=O)(=O)c3ccccc3)c(Oc3ccc(Cl)cc3)nc12	-10.4	11.3	13.6	11.5	8.1	28.5
Cc1oc(-c2cccs2)cc1C(=O)N1CCCC(C)(C(=O)O)C1 (stereo not given)	7.0	-1.3	-6.1	0.7	-22.4	-8.6
O=C(NCCN1CCOCC1)c1ccc(/C=C2\Sc3ccccc3N(Cc3ccccc3F)C2=O)cc1	-9.8	-6.5	33.9	39.8	46.3	59.2*
CCc1cc(C(=O)c2ccc(C)cc2)c(NC(=O)CCl)s1	-15.0	-55.3	21.3	-21.5	30.2	24.2
Cc1ccc(NC(=O)c2cc(-c3ccccc3)nn2-c2ccccc2)cc1	18.2	10.0	1.6	13.3	-2.1	-157.3
SMILES	KKLEB tox	HIF-2a inh	TROY NFkB inh	TWEAK-Fn14 inh	CF NFkB inh	Peg3 prom inh
FC(F)(F)c1ccccc1Cc1c(-c2cccc(Cl)c2)nc2c3ccccc3ccn12	nt	-29.0	-64.1	-16.5	nt	nt
Cc1cccc(OCC(=O)Nc2ccc3c(c2)nc(CN2CCCCC2)n3C)c1	9.0	-2.7	57.5*	81.0*	-9.1	-2.4
O=C(Nc1ccc(NC(=O)C2CCCCC2)cn1)c1ccco1	3.7	14.8	30.1	75.2*	16.7	-6.8
Cc1[nH]n(-c2ccccc2)c(=O)c1/C=N/NC(=O)c1ccc(O)cc1O	-10.8	-13.1	-23.4	-27.2	20.7	-9.5
O=c1nc(N/N=C/C=C/c2ccccc2)cn[nH]1	2.7	-59.7	41.2	70.0*	-0.9	14.5
c1cc(SC2CCCCC2)cc(-c2nc3cnccn3c2NC2CCCCC2)c1	-54.6*	37.4	-1.8	20.3	72.8*	95.3*
O=C1C=C(Nc2ccc(Cl)cc2)CC(c2ccco2)C1 (stereo not given)	11.5	7.0	nt	55.9*	-2.1	4.8
O=C(/C=C/c1ccc(Cl)cc1Cl)Nc1cccc(S(=O)(=O)NC2=NCCC2)c1	-58.3*	-176.7	-9.2	26.1	-3.3	-160.7
Cc1ccc(NC(=O)c2ccccc2)cc1	-16.7	-225.1	-63.5	-2.1	11.9	-307.4
CCOc1ccccc1NC(=O)CSc1nnc(CNC(=O)c2c(F)cccc2Cl)o1	1.5	-1.1	15.6	-13.5	-15.1	12.1
CCOC(=O)c1sc(NC(=O)CN2C(=O)C3CC=CCC3C2=O)nc1C (stereo not given)	2.1	15.4	2.0	24.1	11.5	88.5*
O=C(Nc1nccs1)c1cccc(N2C(=O)c3cccc4c([N+](=O)[O-])ccc(c34)C2=O)c1	-4.8	9.1	nt	84.9*	-1.2	110.5*
NC(=O)c1ccsc1NC(=O)CN1CCN(S(=O)(=O)c2ccccc2C(F)(F)F)CC1	-10.8	11.7	50.4*	28.5	13.0	61.0*
O=C1c2ccccc2-c2nc3ccccc3nc21	16.5	-257.5	-75.2	13.5	-29.6	-214.7
Cc1cc(C)c2c(=O)n3c(nc2c1)C(Cc1ccc(O)cc1)NC(=O)c1cc2ccccc2cc1-3 (stereo not given)	-1.6	-9.6	20.9	-12.2	4.7	67.4*
O=C(O)c1ccc(Oc2ccc(S(=O)(=O)c3ccc(C(=O)O)c(C(=O)O)c3)cc2)cc1	-7.5	15.2	4.4	-8.5	24.5	-1.8
COc1cc(C(=O)Nc2cc(C)ccn2)ccc1OCC(=O)N1CCOCC1	-2.0	-110.4	14.4	92.5*	2.8	-46.1
O=C1Nc2ccccc2N=C(c2ccc3c(c2)OCO3)C1N(C(=O)c1ccc2ccccc2c1)C1CC1 (stereo not given)	-9.6	-327.9	-37.6	-3.1	11.6	-220.9
